HT1080 IDH1KD tx = HT-1080 IDH1 knockdown cell toxicity (counter line) | HT-1080 IDH1 knockdown viability, ATP luminescence, 48 h | Potency, µM (highest dose often 46.1 µM), without a hit: top-dose activity, negative = toxicity, most hits filed as cytotoxic | 360,000 compounds, 2% hits | AID 686971;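 note: potency is the fitted concentration of half-maximal effect; 0% = DMSO wells and -100% = cell-free medium wells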
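Cytotoxicity counter-line: IDH1KD HT-1080, 48 h, CellTiter-Glo. Curves classed by r2, magnitude and activity.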
TDP1 cell noCPT = qHTS for Inhibitors of human tyrosyl-DNA phosphodiesterase 1 (TDP1): qHTS in cells in absence of CPT. DT40 Tdp1-/- hTDP1 cells, no CPT, ATP luminescence, 48 h. Potency, µM (doses to about 46.2 µM), for inactives: top-dose activity change, negative = growth inhibition, hits mostly inhibitors. 420,000 compounds, 15% hits; note: potency is the fitted concentration of half-maximal effect; nearly all actives have a fitted effect of over 55% in size
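Growth of hTDP1-complemented DT40 Tdp1-knockout cells is measured by ATP luminescence after at least 48 hr compound exposure at 37 °C, with DMSO substituting for the 20 nM CPT used in the parallel screen.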
HT1080-NT tox = kills 2HG-producing HT-1080-NT fibrosarcoma cells; HT-1080-NT fibrosarcoma viability, CellTiter-Glo ATP luminescence, 48 h; Potency, µM (titrated, usually from 46.1 µM), for the others: at the highest dose activity, negative = less viability, hits mostly cytotoxic; 360,000 compounds, 1.6% hits;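 note: NT is the 2HG producing partner of a matched IDH1 knockdown line; potency is the fitted concentration of half-maximal effect; 0% = DMSO-treated cells and -100% = media-only wells without cells; nearly all actives have a fitted effect of over 55% in size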
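750 cells/well, RPMI + 5% FBS; 2 h settle, compound pin-transfer, 48 h at 37 degrees C. CellTiter-Glo 10 min RT, luminescence. Normalized to DMSO and media-only wells.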
TDP1 cell CPT = DT40-hTDP1 cell growth loss with CPT; chicken DT40 Tdp1-/-;hTDP1 cells + 20 nM CPT, ATP luminescence, 48 h; Potency, µM (titrated, usually from 46.2 µM), inactives show at the highest dose activity change, negative = growth inhibition, actives largely listed as inhibitors; 420,000 compounds, 12% hits; AID 686979; note: potency is the fitted concentration of half-maximal effect; nearly all actives have a fitted effect of over 55% in size
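Chicken DT40 Tdp1-/- cells stably complemented with human TDP1 were seeded at 400 cells/well in medium containing 20 nM camptothecin, exposed to pin-transferred compounds, and grown at 37 °C for at least 48 hr. Viability was read as ATP luminescence.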
IL1B secr inh = blocks inflammasome-driven IL-1 beta release; THP-1 LPS/ATP IL-1B secretion, AlphaLISA, 16 h; hits give low values; activity change, % at 57.5 µM; 360,000 compounds, 4.7% hits; in the data active = activity change below about -50%; inconclusive = mostly about -30% to -49%
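THP-1 cells pretreated 1 hr with compounds (up to 57.5 uM final), then stimulated with LPS (250 ng/mL final) plus ATP (1.25 mM final); secreted IL-1B measured by AlphaLISA after 16 hr, decreased signal indicating inhibition.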
An asterisk follows results filed as active; u = inconclusive; x = no result shown. Shown are actives, neighbours in structure and some others; about 19% of the full set was active somewhere. Unless noted, calls come from the whole dose curve; as a rule, active = well fitted curve in the direction sought with a large enough effect; inconclusive = small, poorly fitted or top-dose-only effect, or another doubt; inactive = no such curve, though single readings can be large; an effect the other way counts as inactive or inconclusive. Unless noted, % is set by controls: 0 for no effect and ±100 for the full control effect.

SMILES	HT1080 IDH1KD tx	TDP1 cell noCPT	HT1080-NT tox	TDP1 cell CPT	IL1B secr inh
CCC(C)NC(=O)Cn1c(-c2cccs2)cc2cc(Cl)ccc21 (stereo not given)	x	-13%	x	6%	x
Cc1ccc(S(=O)(=O)Nc2ccccc2/C=N/c2nc3ccccc3n2C(C)C)cc1	15µM*	21µM*	18µM*	18µM*	-4
CC(=O)c1cccc(NC(=O)CNC(=O)Cc2ccccc2)c1	1%	u	6%	16%	28
COc1ccc(CNC(=O)c2ccc3c(c2)CCN3S(=O)(=O)c2ccccc2)cc1	x	18µM*	x	12µM*	x
COc1cc(C(=O)N2CCN(c3cccc(C)c3C)CC2)cc(OC)c1OC	0.82µM*	0.82µM*	1.2µM*	0.82µM*	106
Cc1ccc(Cl)cc1N1CCN(C(=O)C(=O)N2CCCCC2)CC1	18%	u	17%	13%	25
COc1ccc(-c2csc(NC(=O)c3ccccc3C(=O)O)n2)cc1	0%	3%	5%	0%	-7
N=c1n(CCCOc2ccccc2Cl)c2ccccc2n1CC(N)=O	u	21µM*	u	18µM*	-102*
Nc1ccccc1SC(CC(=O)c1ccccc1)c1cccc([N+](=O)[O-])c1 (stereo not given)	u	5.2µM*	u	16µM*	-104*
Cc1cc(/C=N/NC(=O)Cn2c3ccccc3c(=O)c3ccccc32)c(C)n1-c1ccc(Cl)cc1	u	29µM*	-16%	u	0
Cc1ccc(NC(=O)c2oc3ccc(S(=O)(=O)N4CCCCCC4)cc3c2C)c(C)c1	x	-22%	x	-24%	x
O=C(NCc1cccs1)c1ccc([N+](=O)[O-])cc1Cl	19%	-17%	2%	-5%	-8
COc1cc(OC)cc(-c2noc([C@H]3C[C@H](O)[C@@H](CO)O3)n2)c1	15%	1%	11%	11%	-18
CCN(CC)S(=O)(=O)c1cccc(C(=O)N[C@H](C(=O)Nc2nc3ccc(F)cc3s2)C(C)C)c1	u	15µM*	-8%	16µM*	-23
Cc1cccc2c1-c1sc(C(=O)NCCCN3CCN(c4cccc(Cl)c4)CC3)cc1CO2	x	u	x	23µM*	x
Cc1ccc(Cn2c(C3CCCN3c3nc(C)cs3)nc3cc(C(F)(F)F)ccc32)cc1 (stereo not given)	-17%	21µM*	-27%	u	-18
COc1cc(CNCCO)cc(Br)c1OCc1cccs1	-27%	29µM*	u	-17%	-21
CC1CN(c2sc(S(C)(=O)=O)nc2S(=O)(=O)c2ccc(Cl)cc2)CC(C)O1 (stereo not given)	12%	-19%	17%	u	-64*
COc1ccc(-c2csc(NC(=O)c3ccccc3S(C)(=O)=O)n2)cc1	-1%	u	5%	-27%	-95*
COc1ccc(CCNC(=O)CCN2C(=O)C3CC=CCC3C2=O)cc1OC (stereo not given)	1%	23µM*	3%	u	13
CCn1nc(NC(=O)c2ccccn2)c2cc3cccc(C)c3nc21	26%	18µM*	29%	u	16
COc1ccccc1NC(=O)C(C)OC(=O)C1CCC(C(C)(C)C)CC1 (stereo not given)	-14%	u	-22%	u	20
Cc1ccc(-c2noc(CCCC(=O)NC3CCCCC3)n2)cc1	-11%	13µM*	-14%	u	12
Cc1c(N2C(=O)c3ccccc3C2(O)c2ccccc2)c(=O)n(-c2ccccc2)n1C (stereo not given)	11%	13%	3%	13%	-24
CCOc1ccc(NS(=O)(=O)c2ccc(NS(=O)(=O)c3ccccc3)cc2)cc1	u	-13%	u	-26%	-1
CC1Cc2ccccc2N1C(=O)CSc1nnc(CNc2ccccc2)o1 (stereo not given)	-11%	u	7%	-15%	17
CN(Cc1ccccc1)c1nc2c(c(=O)n(C)c(=O)n2C)n1CCCc1ccccc1	-26%	16µM*	-18%	23µM*	11
Cn1c(SCC(=O)NCCc2ccccc2)nnc1C1CCCCC1	2%	u	5%	u	6
CC(C)Oc1cc(F)ccc1-c1cc(C(=O)NCC2CCCCC2)[nH]n1	14%	u	u	-22%	-13

Screening data as filed in PubChem.
